In the supplement of paper PMC3334620:
Whole data set: some 33,000 sequences, median “E-score (-0.5 to 0.5)” near -0.04, cut for the highest 2% near 0.36. What follows is part of a selection rich in the highest values, with near analogues and random picks from the rest.

Target: T1, Hmlalpha2 (UniProt P0CY09)
T1 sequence: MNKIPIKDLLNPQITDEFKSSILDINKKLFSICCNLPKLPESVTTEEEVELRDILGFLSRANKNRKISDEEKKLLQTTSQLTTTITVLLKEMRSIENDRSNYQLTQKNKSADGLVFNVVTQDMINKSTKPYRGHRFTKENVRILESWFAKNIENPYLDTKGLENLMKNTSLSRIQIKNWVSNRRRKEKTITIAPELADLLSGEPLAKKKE
Assay: PBM E-score (8-mer binding enrichment) (E-score (-0.5 to 0.5)); higher = stronger / more preferred TF binding
Details: protein concentration: 200 nM; construct: GST-full length
Protocol: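 Universal 'all 10-mer' protein binding microarrays (Agilent AMADID 015681) probed with GST-tagged S. cerevisiae TFs (full-length or DBD) made by in vitro transcription/translation (PURExpress), about 100-200 nM. Bound TF was detected with fluorescent anti-GST. Each ungapped 8-mer (which stands for itself and its reverse complement) is scored by the PBM enrichment score (E-score), a modified Wilcoxon-Mann-Whitney statistic from -0.5 to +0.5, computed with the Universal PBM Analysis Suite. Scale: above 0.35 generally sequence-specific binding.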

Sequence	PBM E-score
CCCTTAAA	-0.0696
CAATCGGC	-0.156
GACCTTGC	-0.356
TTACACAA	0.478
AGTGTACA	0.301
ACTACATG	0.43
TACATACA	0.443
AGGTAAGC	-0.198
AAGAAGAT	-0.0289
ACATGGCC	0.417
GCCACGAC	-0.0179
CACCTTCC	-0.11
CACATTAG	-0.078
CAAGGTCC	-0.193
CATGTTGA	0.477
ACGCAAAA	0.145
GGGTAAAA	0.185
ATTATGTC	0.164
CGATGGAC	0.0281
AGATGTTG	-0.0256
ACACAACA	0.381
TCATCCCA	-0.231
TACGGCCA	-0.262
CTTTTGCA	0.105
CCAGGCAA	-0.265

Sequence	PBM E-score
GACAACAC	0.319
ACGTTATC	0.145
TCATGGAA	-0.157
GGTATGCA	-0.0286
TACATAGA	0.427
CAAATGTA	0.35
TACACAAA	0.431
ATCTTTCA	0.0227
CCATTAAG	-0.0773
GCGTTAAA	0.366
AATACACA	0.467
AGCATGCT	0.151
AGTGTAAG	0.116
AGCTCTAT	-0.102
GGTGTAAA	0.351
TGTAAAAA	0.444
GTACGACA	0.196
GCGCACAC	-0.189
GCTACATA	0.255
GACGTAAA	0.28
ATTTAACG	0.355
ACTGCCTC	-0.0994
TAAGGCCA	0.0046
GGCAGTTA	0.0486
ATGTAACC	0.304

Sequence	PBM E-score
GTATAAAA	0.282
GGATTACC	-0.00329
AGAGCCGA	-0.106
CATACCTC	0.0518
CTCATGTC	0.295
AATGTTAA	0.364
AGGTTGGG	-0.0364
CGTGTGCA	0.0955
CCGGTTTA	0.0123
ATGCTGTG	0.238
TCAAGTAA	0.265
AATTTACC	0.12
GTGTCAAA	0.382
TAACCGCA	0.0481
GCTATCAA	-0.0322
AGGTATTC	0.139
ACACAACC	0.305
GCAAAACC	-0.272
GTCGTGCA	0.0844
CTGTTGTA	0.253
GACATGAA	0.204
CTCTACGC	0.0772
ACTACAGG	0.133
GGAAAGTA	-0.136
ATTTTTAC	0.368

Sequence	PBM E-score
ATATGTAG	0.3
ATATGTTG	0.346
AACATGCG	0.399
AAATCTCA	-0.0212
CTTATACA	0.252
CGCGCACA	0.133
CGTAACGC	0.193
CTTGTAAA	0.452
GCATGAAC	0.104
CCTTGTAC	0.327
ATCTACTA	0.193
ACACCCAG	0.0143
ACGACATG	0.382
CATGTACA	0.458
GGTCCGGA	-0.0474
GCGTACAC	0.247
GAAGACAC	0.0337
AGAGAGCA	-0.234
AATCCGTG	-0.129
AAATATTA	0.317
ATGTACGA	0.281
AATACAAC	0.315
AGGAGAGG	-0.277
TAGCGTAA	0.278
CAACACGA	0.419

Sequence	PBM E-score
TGTTAAAA	0.43
AACGTAAA	0.325
CTATGTTA	0.414
CCGCATAC	0.0261
CGATGTAG	0.106
ATCGTGTA	0.475
ATTACGAA	0.289
ACATGGAA	0.317
CGTGTAAG	0.467
TATCAACA	0.365
GCACATGA	0.0937
CCACACAA	-0.0216
GAATCTTA	-0.127
ATGTATAA	0.395
CAGTGTGG	-0.13
CAACATGG	0.403
AATTAACA	0.425
GCGTAAGA	0.249
CCAAAAGG	-0.136
ACGTTAAC	0.281
AACGAAGT	0.0804
ACCGTGTC	0.264
CCCCTGTC	-0.152
GCCACCGC	-0.33
ACATATGG	0.104

Sequence	PBM E-score
AACTGCTA	-0.0585
CACTGCGA	-0.0249
TGCGTAAA	0.441
AGGAGATG	-0.157
CTTGCCTA	-0.112
CCTTTACA	0.448
ACACGGTC	0.397
ACGTCCTC	-0.162
GGCTTATA	-0.0133
GTGTAAAC	0.474
ATTGAGAA	0.142
GTTTACAA	0.425
ACGTCTGC	-0.182
ATTTGTAA	0.344
AAAACACG	0.426
ATTATGTG	0.17
ACCCTGCA	0.0038
CGAAACTC	-0.242
GAACGATC	-0.0263
AGAGTGCC	-0.257
AGATTGTG	0.0599
ACTTGTAC	0.12
GCCATGTA	0.457
ACACGAAT	0.356
GGAGTGTA	0.18

Sequence	PBM E-score
CTTACATC	0.283
CTAATACA	0.342
AATTTCAC	0.0769
GTACCCTA	-0.0877
TCGTAAAA	0.237
ACATGCCT	0.3
ACATGTTG	0.45
CAGCCGTC	-0.132
TCCGCGGA	-0.0621
CCTACACG	0.393
ATAAACAG	0.0861
TCGCTTAA	0.0673
AAACATAA	0.348
AAGCGTAT	0.0488
TAACACAA	0.43
CGGGATAC	-0.16
AAGCATGT	0.377
GAGGTAAA	0.228
CGCTCTTA	0.0692
GCTGTTAA	0.262
AGTTTACC	0.075
ATTTTACG	0.31
ACTTGGAA	-0.144
ACACGGAT	0.36
ATATAACA	0.384

Sequence	PBM E-score
GAGGCAGA	-0.265
GCTGAAGC	-0.14
ACCACCAG	-0.148
CAGCATTA	0.109
CACCGCCG	-0.288
TCACCGAA	0.0184
ACCCTAAT	-0.101
CGACCGAA	-0.0499
CACTCGCA	0.0187
CGATCTCA	-0.0804
ATGAACAT	0.323
CCTGTTAC	0.176
ATTCACAA	0.232
GTGGGACA	-0.0285
GCTGTTAC	-0.0161
CGCGTTAC	0.212
CTTACTCA	-0.0475
CCATGCTC	-0.13
CGTGTTTA	0.436
GCGTGTGA	0.284
AATAACAA	0.267
ACATAGCC	0.231
ATGTATAC	0.435
GCACGCCC	-0.0771
GGTCCCTA	-0.0695

Sequence	PBM E-score
TCATGTCA	0.359
GTGCTCAA	0.197
CAACTACA	0.316
CTCTTCGC	-0.205
AACATTGC	0.191
AACATTTA	0.242
GTACAACA	0.395
GCATGACC	-0.191
AGGGTAAA	0.0323
CGGTGTCA	-0.0723
AATGTACT	0.186
GATAACAA	0.324
ATTTACAA	0.453
TATAACGA	0.176
AAACACGC	0.426
GACGGTCA	-0.196
ATAAACAC	0.365
ATGGCATA	-0.0529
ATCCGTGG	-0.229
TGGTGACA	0.087
ACGTAAGA	0.29
CGTCCACA	-0.0612
AGACGCCT	-0.0767
CTGTCCAA	-0.0758
CTGTAATC	0.243

Sequence	PBM E-score
AATACGTA	0.317
GGTACAAA	0.138
AATGTTGA	0.256
CATTCTGA	-0.213
GTGGGCGA	-0.04
CACATGAC	0.267
CTACACAC	0.391
ATCTCCTG	-0.0358
CAGATTTC	-0.132
GCCTCTGA	-0.251
GCCTGTAA	0.254
GATGTAAA	0.433
AGTACACG	0.437
CTCTGCCA	-0.219
CCTGTACA	0.304
CATTAGAG	-0.127
CATGTAAC	0.456
CTTGTAAC	0.36
CAACATGA	0.449
TGCCTACA	0.0851
CCCAAAGA	-0.0661
GGGTGTTA	0.195
CTGTAAAA	0.359
GCCATGGA	-0.178
CACCTATC	-0.0688

Sequence	PBM E-score
CCCTATCG	-0.272
GATTTTGA	0.12
CCCATGGA	-0.1
CTTACAAC	0.301
AGTACACC	0.115
GAGATTCC	-0.218
GGTATTAA	0.083
CTCGCGTA	0.22
CATACACG	0.398
GAGGATCA	-0.143
AAGGTGGT	-0.0621
GTATATAC	0.155
TATCGTCA	-0.00037
TATTTAAA	0.207
AATGTAAG	0.294
TCAGTACA	0.227
GTGTGTAA	0.465
TGGTAAAA	0.266
GTCGCGTA	0.414
AACACAAG	0.326
ACATGACC	0.38
AAGTAGGC	-0.0798
ACTTCTTC	0.0141
CCTTGCCC	-0.198
ACACGATA	0.433

Sequence	PBM E-score
ATCTACTC	0.00965
TAATTAGA	0.167
TACTATAA	0.171
GATTTACC	0.18
ATGGTAGA	0.079
CCTACATA	0.13
GATGTAGA	0.314
ACACGACA	0.412
CTGTTAAC	0.304
ATGGGTTG	0.0606
AGCACGAT	0.147
CCTGGGCG	-0.173
GCCATGCA	0.0965
CTCCATCC	-0.1
GCGACTCA	-0.134
ACGTGTAG	0.429
GATAAACA	0.212
CATGTGAA	0.318
CTTTACGA	0.185
TATGTACA	0.429
GGTACACA	0.246
GAACATGC	0.272
AAGTAAAC	0.283
CAATTACG	0.349
ATGTGTGG	0.0473

Sequence	PBM E-score
ATGTAAGG	0.313
CAAGTAGG	-0.0322
ACGATGTA	0.376
GCTAGCGA	-0.117
ATACATGG	0.451
CTACGTTA	0.316
CAGCCACA	-0.111
GTATGTGA	0.199
GACACAAC	0.264
CGTAATAA	0.378
AGTACATG	0.415
CAGATCCA	-0.0975
ATGTTTTA	0.422
CTGACTCA	-0.179
CTCTAGAG	-0.148
CTCCCTCC	-0.389
AAATTACG	0.309
ATGTAGTA	0.391
TACATCTA	0.263
AGCACTGC	-0.17
AGTGTAAC	0.198
CGAAGAAG	-0.0393
GCGATGTA	0.366
ACGTTAGA	0.146
GAGTTCGC	-0.169

Sequence	PBM E-score
AATACAGC	0.0849
GGGTACAA	0.0999
CGTGGCTC	-0.209
ATGAGGCG	-0.102
GAAGGACC	-0.245
ACTAGGAG	-0.0601
CCTAATCA	0.0766
CGTTACAA	0.318
AGCTTGTA	0.379
CTCTGTTA	0.23
CACGTAAG	0.244
ATGTTACG	0.351
CGTTACAC	0.385
CTGTTCTA	0.102
ATCGCGTA	0.368
AAACGACT	-0.0906
ATGTTGTC	0.364
ACATTTAC	0.348
CCACTACA	0.212
